Results filed as inconclusive are left out. A number with no mark means an inactive call. Calls of active or inactive are those of the source. The call rests on the fitted dose curve; in most records, active means well fitted cell-killing curve with a large enough effect; inconclusive means small, poorly fitted or top-dose-only effect; inactive means no such curve, though single readings can be large or run the other way.
Assay: qHTS of pediatric cancer cell lines to identify multiple opportunities for drug repurposing: Confirmatory screen for U-2 OS cells (AID 1347122); further: nearly all actives have a fitted effect of over 65% in size;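 on activity change, negative = cytotoxicity: plate controls were DMSO for no effect and bortezomib for full effect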
Details: U-2 OS osteosarcoma cell viability; series mostly up to 45.9 µM; activity change, negative = cytotoxicity: at the top concentration
Summary of the method: (§1)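 Cells (500-1,000/well) in growth media were settled 5 h at 37 degrees C, then given compounds for 48 h. Viability was read as CellTiter-Glo luminescence. Primary runs used MIPE at 11 points (0.78 nM-46 µM) and NPC at 8 points (0.59 nM-46 µM); follow-ups used 11 points.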
Potency means the concentration at half of the fitted maximal effect.

| Compound | Potency | activity change, negative = cytotoxicity [%] | outcome |
| --- | --- | --- | --- |
| C[C@@]1(C(=O)Nc2ccc(F)nc2)CCCN1c1nc(Nc2cc(C3CC3)[nH]n2)c2cccn2n1 | 1.65 µM (active) |  |  |
| CC(C)CN(C[C@@H](O)[C@H](Cc1ccccc1)NC(=O)O[C@H]1CO[C@H]2OCC[C@H]21)S(=O)(=O)c1ccc(N)cc1 |  | 5.15 |  |
| CNC(=O)[C@H](CC1=CN=C2C=CCC=C12)NC(=O)[C@@H](CC(=O)NO)CC(C)C | 4.14 µM (active) |  |  |
| CN(C)CC[C@H](CSc1ccccc1)Nc1ccc(S(=O)(=O)NC(=O)c2ccc(N3CCN(Cc4ccccc4-c4ccc(Cl)cc4)CC3)cc2)cc1[N+](=O)[O-] | 0.737 µM (active) |  |  |
| CCC[C@H](Nc1nc(-c2ccc(NC(=O)NCC)c(OC)c2)ncc1C)c1cccnc1 | 0.233 µM (active) |  |  |
| Cc1cnc(-c2cc(N3CCN(C(=O)CCS(C)(=O)=O)CC3)ncc2Cl)c(C)c1 |  | -1.68 |  |
| CCC(c1ccc(O)cc1)C(CC)c1ccc(O)cc1 (centres undefined) |  | -29.4 |  |
| CCN(CCO)CCCOc1ccc2c(Nc3cc(CC(=O)Nc4cccc(F)c4)[nH]n3)ncnc2c1 |  | 27.8 |  |
| Nc1ccn([C@@H]2O[C@H](CO)[C@@H](O)[C@H]2O)c(=O)n1 |  | 142 |  |
| CC1(C)OC2CC3C4CC(F)C5=CC(=O)C=CC5(C)C4C(O)CC3(C)[C@]2(C(=O)CO)O1 (some centres undefined) |  |  | inactive |
| CCC(=O)N1CCN(c2ccc(-n3c(=O)ccc4cnc5ccc(-c6cnc7ccccc7c6)cc5c43)cc2C(F)(F)F)CC1 |  | 5.64 |  |
| CC[C@]1(O)C[C@H]2CN(CCC3=c4ccccc4=N[C]3[C@@](C(=O)OC)(c3cc4c(cc3OC)N(C)[C@H]3[C@@](O)(C(N)=O)[C@H](O)[C@]5(CC)C=CCN6CC[C@]43[C@@H]65)C2)C1 | 0.928 µM (active) |  |  |
| FC(F)(F)c1ccc(C=Cc2nc(COc3ccc(CCCCn4ccnn4)cc3)co2)cc1 | 0.261 µM (active) |  |  |
| CC1(C)CC(=O)c2c(C(F)(F)F)nn(-c3ccc(C(N)=O)c(NC4CCC(O)CC4)c3)c2C1 (centres undefined) | 0.185 µM (active) |  |  |
| COc1cc2c(cc1OC)[C@@H]1Cc3ccc(OC)c(OC)c3CN1CC2 |  | 14.1 |  |
| O=c1[nH]nc(OCCCc2ccc(Cl)cc2)c(NCc2cccnc2)c1Br | 7.37 µM (active) |  |  |
| CC(=O)N1CCN(c2ccc(OCc3nn(C)c(C)c3-c3cccc4c(CCCOc5cc(C)c(Cl)c(C)c5)c(C(=O)O)n(Cc5cccnc5)c34)cc2)CC1 |  | -14.9 |  |
| CC1CNc2c(cccc2S(=O)(=O)N[C@@H](CCCN=C(N)N)C(=O)N2CC[C@@H](C)C[C@@H]2C(=O)O)C1 (some centres undefined) |  | 11 |  |
| CO[C@H]1/C=C\O[C@@]2(C)Oc3c(C)c(O)c4c(O)c(c5c(nc6cc(C)ccn65)c4c3C2=O)NC(=O)C(C)=CC=C[C@H](C)[C@H](O)[C@@H](C)[C@@H](O)[C@@H](C)[C@H](OC(C)=O)[C@H]1C |  | -1.37 |  |
| C[C@H](c1ccc(F)cc1CCCC(=O)O)N(c1cc(F)ccc1F)S(=O)(=O)c1ccc(Cl)cc1 |  | -4.45 |  |
| Nc1ncnc2c1ncn2[C@@H]1O[C@H](CO)[C@@H](O)[C@@H]1O | 10.4 µM (active) |  |  |

Assay: qHTS of pediatric cancer cell lines to identify multiple opportunities for drug repurposing: Confirmatory screen for Rh41 cells (AID 1347123);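 further: 48 h compound exposure; nearly all actives have a fitted effect of over 60% in size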;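 on activity change, negative = cytotoxic: plate controls were DMSO for no effect and bortezomib for full effect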
Details: Rh41 rhabdomyosarcoma cells, viability/cytotoxicity qHTS; series mostly up to 45.9 µM; activity change, negative = cytotoxic: at the top concentration
Summary of the method: as §1

| Compound | Potency | activity change, negative = cytotoxic [%] |
| --- | --- | --- |
| C[C@@]1(C(=O)Nc2ccc(F)nc2)CCCN1c1nc(Nc2cc(C3CC3)[nH]n2)c2cccn2n1 | 0.208 µM (active) |  |
| COc1cc([C@@H]2c3cc4c(cc3[C@@H](O[C@@H]3O[C@@H]5CO[C@@H](C)O[C@@H]5[C@H](O)[C@@H]3O)[C@H]3COC(=O)[C@H]23)OCO4)cc(OC)c1O | 4.14 µM (active) |  |
| CC(C)(C)c1[nH]cnc1C=c1[nH]c(=O)c(=Cc2ccccc2)[nH]c1=O | 0.0227 µM (active) |  |
| CC(C)C[C@@H](C(=O)N[C@H](C(=O)OC1CCCC1)c1ccccc1)[C@H](O)C(=O)NO | 11.7 µM (active) |  |
| O=C1Nc2ccc(I)cc2C1=Cc1cc(Br)c(O)c(Br)c1 |  | 7.28 |
| CNC(=O)[C@H](CC1=CN=C2C=CCC=C12)NC(=O)[C@@H](CC(=O)NO)CC(C)C | 2.93 µM (active) |  |
| Cc1ccc2c(c1)C(=O)[C@]1(O)CCN(c3ccccc3)C1=N2 | 11.7 µM (active) |  |
| CN(C)CC[C@H](CSc1ccccc1)Nc1ccc(S(=O)(=O)NC(=O)c2ccc(N3CCN(Cc4ccccc4-c4ccc(Cl)cc4)CC3)cc2)cc1[N+](=O)[O-] | 4.65 µM (active) |  |
| C[C@@H]1O[C@@H](O[C@H]2CC[C@@]3(C)[C@H](CC[C@@H]4[C@H]3C[C@@H](O)[C@]3(C)[C@@H](C5=CC(=O)OC5)CC[C@]43O)C2)C[C@H](O)[C@@H]1O[C@H]1C[C@H](O)[C@H](O[C@H]2C[C@H](O)[C@@H](O)[C@@H](C)O2)[C@H](C)O1 (stereo in doubt) | 0.107 µM (active) |  |
| C[C@@]1(c2cc(-c3cncnc3)c(F)cc2F)CCSC(N)=N1 | 7.37 µM (active) |  |
| COc1ccc2c(c1)c(C1=C(c3c[nH]c4ccccc34)C(=O)NC1=O)cn2CCCN(C)C | 20.8 µM (active) |  |
| CCOC(=O)[C@H](CCc1ccccc1)N[C@@H](C)C(=O)N1CCCC1C(=O)O (some centres undefined) | 9.27 µM (active) |  |
| CC1(C)CC(=O)c2c(C(F)(F)F)nn(-c3ccc(C(N)=O)c(NC4CCC(O)CC4)c3)c2C1 (centres undefined) | 0.369 µM (active) |  |
| O=c1[nH]nc(OCCCc2ccc(Cl)cc2)c(NCc2cccnc2)c1Br | 10.4 µM (active) |  |
| CC1CNc2c(cccc2S(=O)(=O)N[C@@H](CCCN=C(N)N)C(=O)N2CC[C@@H](C)C[C@@H]2C(=O)O)C1 (some centres undefined) |  | 15.8 |
| C[C@H](c1ccc(F)cc1CCCC(=O)O)N(c1cc(F)ccc1F)S(=O)(=O)c1ccc(Cl)cc1 |  | -22.6 |
| Nc1ncnc2c1ncn2[C@@H]1O[C@H](CO)[C@@H](O)[C@@H]1O | 14.7 µM (active) |  |
| Cc1cc(CS(=O)(=O)c2ccccc2)cc(OCc2ccc(CN3CCC[C@H]3CO)cc2)c1 | 16.5 µM (active) |  |

— PubChem BioAssay (NCATS)
